Laboratory results: PubChem BioAssay (NCI)
About 83,000 compounds went through this panel and 20% of them were active in at least one assay; those are over-represented in the sample as a whole.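 A percent growth of 40 corresponds to 60% growth inhibition; 0 means no net growth; -100 means all cells died. Active threshold: below 10.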 Calls of active or inactive are those of the source.

How the values were obtained:
Assay in all cases: NCI-60 one-dose screen, 48 h (100 = growth as untreated, 0 = no growth, -100 = all killed)
[1] = tested on: NCI-H460 lung; conditions: 10 µM unless noted
[2] = tested on: 786-0 renal; conditions: 10 µM unless noted
[3] = tested on: DU-145 prostate; conditions: 10 µM unless noted
[4] = tested on: SF-268 CNS; conditions: 10 µM unless noted
[5] = tested on: SF-539 CNS; conditions: 10 µM unless noted
[6] = tested on: M14 melanoma; conditions: 10 µM unless noted
[7] = tested on: HCT-15 colon; conditions: 10 µM
[8] = tested on: SNB-75 CNS; conditions: 10 µM unless noted
[9] = tested on: PC-3 prostate; conditions: 10 µM unless noted
[10] = tested on: UACC-62 melanoma; conditions: 10 µM unless noted
[11] = tested on: SK-MEL-28 melanoma; conditions: 10 µM unless noted
[12] = tested on: SN12C renal; conditions: 10 µM unless noted
[13] = tested on: TK-10 renal; conditions: 10 µM unless noted
[14] = tested on: HL-60(TB) leukemia; conditions: 10 µM unless noted
[15] = tested on: OVCAR-8 ovarian; conditions: 10 µM unless noted
[16] = tested on: NCI/ADR-RES ovarian; conditions: 10 µM unless noted
[17] = tested on: SW-620 colon; conditions: 10 µM unless noted
[18] = tested on: MCF7 breast; conditions: 10 µM unless noted
[19] = tested on: HCT-116 colon; conditions: 10 µM unless noted
[20] = tested on: KM12 colon; conditions: 10 µM unless noted

Measured: growth

CN(Cc1cccnc1)N=O
inactive: [1] 103% | [2] 107% | [3] 108% | [4] 95.5% | [5] 96.8% | [6] 97.4% | [7] 100% | [8] 85.1% | [9] 95.9% | [10] 98.3% | [11] 108% | [12] 102% | [13] 91.6% | [14] 97.6% | [15] 98.6% | [16] 100% | [17] 98.2% | [18] 95.9% | [19] 93.1% | [20] 102%

CCC[CH2][Sn]([CH2]CCC)([CH2]CCC)[O]C(=O)CC
active: [1] -84.1% | [2] -94.5% | [3] -97.7% | [4] -97.3% | [5] -85.1% | [6] -91.4% | [7] -72.9% | [8] -99.6% | [9] -92.7% | [10] -90% | [11] -98.3% | [12] -80.6% | [13] -97.1% | [14] -1.98% | [15] -70.4% | [16] -87% | [17] -84.8% | [18] -82.1% | [19] -88.6% | [20] -93.2%

Cc1ccccc1NS(=O)(=O)c1cccc(C(=O)Nc2ccc(Br)cc2)c1
inactive: [14] 27.6% [25 µM]

CC(COC(=O)c1ccccc1)N1CC2CCC(C1)O2 (centres undefined)
inactive: [14] 101%

CNC(=O)O/N=C(/C)c1ccc(Cl)cc1
inactive: [1] 113% | [2] 90.7% | [3] 114% | [4] 110% | [5] 125% | [6] 98.7% | [8] 87.4% | [9] 91.8% | [10] 114% | [11] 105% | [12] 105% | [13] 91.6% | [15] 102% | [16] 109% | [17] 117% | [18] 96.6% | [19] 99.9% | [20] 114%

CC(=O)OC1CCC2(C)C(=CCC3C4CC(CN5CC5)C(=O)C4(C)CCC32)C1 (centres undefined)
active: [13] -12.1% | [20] -3.45%
inactive: [1] 88.2% | [2] 87.9% | [3] 80.8% | [4] 101% | [5] 98.1% | [6] 93.4% | [7] 89.7% | [8] 93.9% | [9] 88.3% | [10] 94.4% | [11] 97.9% | [12] 99.6% | [14] 64.2% | [15] 85% | [16] 101% | [17] 65.3% | [18] 15.5% | [19] 74.4%

CCOC(=O)C1(c2ccccc2)CCN(CC(=O)c2ccc(NC(C)=O)cc2)CC1
inactive: [1] 112% | [2] 110% | [3] 123% | [4] 116% | [5] 113% | [6] 93.6% | [7] 108% | [8] 114% | [9] 86.8% | [10] 94% | [11] 124% | [12] 93.2% | [14] 111% | [15] 110% | [16] 107% | [17] 104% | [18] 107% | [19] 97.7% | [20] 112%

N#CCN1C(=O)C(Cc2ccccc2)N=C(c2cccc(O)c2)c2ccc(Cl)cc21 (centres undefined)
inactive: [10] 103% [30 µM] | [13] 102% [30 µM] | [18] 100% [30 µM]

O=[N+]([O-])CC(c1ccccc1F)c1c[nH]c2ccccc12 (centres undefined)
inactive: [14] 51.1%

COc1ccc(CNC(=O)C(O)C(Cc2ccccc2)NC(=O)c2[nH]c3ccccc3c(=O)c2C)cc1OC (centres undefined)
inactive: [14] 97.3%
